Laboratory results: PubChem BioAssay
Inconclusive results are not listed. Activity calls are given as the source filed them.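 The calls were made as follows, unless noted: active = viability at or below 30% in both replicate assays; inconclusive = viability at or below 30% in just one of the two assays; inactive = the rest.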

Key:
[1] = reducers of endogenous Her2 protein level, primary screen, SKBR3 breast tumor cells, AlphaScreen, ATP viability (AID 461;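 active = Her2 level under about 52% in both replicate screens, with viability over 70% of control, limit read from the data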;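 as to Her2 level: lower value means less Her2 protein in the cells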;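 as to viability: percent of carrier control wells set as 100% viability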); details: 18-24 h, measured here: SKBR3 viability, ATP luminescence, at 10 µM
[2] = biological target: Receptor tyrosine-protein kinase erbB-2 (Homo sapiens) (UniProt P04626); test: as above; details: 18-24 h, at 10 µM, stronger effect = lower value
Receptor tyrosine-protein kinase erbB-2 (Homo sapiens), sequence (P04626 whole entry, looked up): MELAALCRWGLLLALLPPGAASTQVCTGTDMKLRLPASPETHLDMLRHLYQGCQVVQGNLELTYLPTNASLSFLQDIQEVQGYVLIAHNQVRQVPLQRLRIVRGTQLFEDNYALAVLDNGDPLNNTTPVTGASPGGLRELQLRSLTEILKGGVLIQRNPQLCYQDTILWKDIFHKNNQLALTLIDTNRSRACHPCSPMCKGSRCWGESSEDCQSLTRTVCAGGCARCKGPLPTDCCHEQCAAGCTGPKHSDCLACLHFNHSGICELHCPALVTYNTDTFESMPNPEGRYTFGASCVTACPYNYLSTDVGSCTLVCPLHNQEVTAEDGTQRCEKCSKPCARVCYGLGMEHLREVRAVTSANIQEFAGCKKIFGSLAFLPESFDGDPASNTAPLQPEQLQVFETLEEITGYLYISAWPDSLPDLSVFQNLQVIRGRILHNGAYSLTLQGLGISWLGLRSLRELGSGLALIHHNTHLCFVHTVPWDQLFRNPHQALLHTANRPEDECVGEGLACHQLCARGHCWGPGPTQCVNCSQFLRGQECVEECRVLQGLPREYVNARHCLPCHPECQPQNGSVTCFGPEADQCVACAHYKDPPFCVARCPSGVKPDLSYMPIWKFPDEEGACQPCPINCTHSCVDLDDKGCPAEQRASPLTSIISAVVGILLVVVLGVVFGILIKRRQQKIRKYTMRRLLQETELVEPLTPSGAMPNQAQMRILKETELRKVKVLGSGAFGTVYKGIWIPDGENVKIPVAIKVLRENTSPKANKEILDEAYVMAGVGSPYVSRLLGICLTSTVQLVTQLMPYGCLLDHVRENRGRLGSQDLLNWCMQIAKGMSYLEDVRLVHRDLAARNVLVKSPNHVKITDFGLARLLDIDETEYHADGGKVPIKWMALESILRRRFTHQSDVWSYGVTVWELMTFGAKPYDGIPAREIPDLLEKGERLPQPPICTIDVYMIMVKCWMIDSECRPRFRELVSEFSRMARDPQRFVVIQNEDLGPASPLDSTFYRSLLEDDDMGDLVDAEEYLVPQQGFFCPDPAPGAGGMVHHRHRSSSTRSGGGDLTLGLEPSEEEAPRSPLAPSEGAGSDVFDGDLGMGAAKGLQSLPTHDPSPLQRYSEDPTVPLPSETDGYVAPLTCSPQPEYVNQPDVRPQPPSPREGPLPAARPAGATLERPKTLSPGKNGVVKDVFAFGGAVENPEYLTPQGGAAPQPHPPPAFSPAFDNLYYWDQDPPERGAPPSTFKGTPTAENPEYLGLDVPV

[3] = SK-BR-3 cell growth inhibitors, pilot screen, 24 h, human (AID 572;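 active = viability at or below 10% of carrier control in both of two separate runs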;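 also: compound exposure lasted between 18 and 24 h rather than exactly 24 h; 100% = carrier-treated control wells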); details: SK-BR-3 viability, CellTiter-Glo luminescence, at 10 µM, stronger effect = lower value
[4] = HUVEC growth inhibition – cell-based, human, primary screen (AID 575); details: HUVEC proliferation, CellTiter-Glo luminescence, 72 h; at 10 µM; stronger effect = lower value;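 also: 100% = median of untreated cell wells with 0.1% DMSO on each plate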
[5] = growth inhibitors of H69AR lung tumor, primary screen, human, duplicate replicates (AID 580;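 active = viability at or under a set limit in both replicates, limit being median viability minus 3 SD, cut at about 48% in these data, passing the limit was not always enough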;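 also: 100% = mean luminescence of untreated wells and 0% = no signal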); details: H69AR lung tumor cells viability, ATP luminescence, 72 h; at 10 µM; stronger effect = lower value
[6] = reversal of MRP1-mediated doxorubicin resistance, pilot screen, H69AR cells, doxorubicin co-treatment (AID 601;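 active = viability loss from added drug above about 55%, and viability with drug at most 40%, in both replicates, limit read from the data, passing the limit was not always enough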); details: CellTiter-Glo, 72 h, at 10 µM; for differential viability (reversal): stronger effect = higher value
[7] = 384-well plate pilot, post-Golgi transport modulator project, inhibition of yeast transport mutant growth (AID 636; in the data active = inhibition above about 31%); details: absorbance 615 nm, about 18 h, stronger effect = higher value
[8] = growth suppression of yeast trafficking mutant, preliminary HTS, modulators of trafficking downstream of Golgi apparatus project, 1536-format plate, OD 615 nm (AID 637; in the data active = inhibition above about 30%); details: yeast transport mutant growth, absorbance 615 nm, 18 h; stronger effect = higher value
[9] = OD615 S. cerevisiae growth inhibition, permissive medium, pilot counter-assay, permissive growth control for S. cerevisiae lifespan shortening project (AID 705;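 active = growth inhibition above 25% in both replicates, a cutoff set 3 SD above the mean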); details: OD615, 24 h, at 10 µM, stronger effect = higher value
[10] = Restrictive medium S. cerevisiae growth inhibition, OD615, pilot screen of yeast lifespan reduction project, restrictive growth control (AID 706;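 active = growth inhibition above a set limit, 3 SD over mean compound inhibition, in both replicates, cut at about 43% in these data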;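 also: modified DeaD lifespan yeast strain shifted to restrictive glucose medium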); details: OD615, 48 h, at 10 µM, stronger effect = higher value
[11] = viability gain of MRP-1-high H69AR cells under doxorubicin, pilot screen, MRP-1 activator project, CellTiter-Glo, duplicate (AID 807;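 active = viability increase at or above a cutoff of the median across tested compounds plus 3 SD, cut at about 8.5% in these data, passing the limit was not always enough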;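 also: compound pretreatment 18-22 h then 72 h combined with doxorubicin; 0% = doxorubicin alone and 100% = vehicle without doxorubicin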); details: H69AR viability with doxorubicin, CellTiter-Glo luminescence; at 10 µM; stronger effect = higher value
[12] = growth suppression of beta-catenin knockout HCT116, pilot screen, human colon tumor cells (AID 823;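 active = cell viability at or below a set limit in both duplicate runs, the limit being the all-compound median minus 4 SD, cut at about 23% in these data, passing the limit was not always enough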;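 also: 0% = wells killed by 20 µM Hyamine and 100% = untreated DMSO cell wells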); details: CellTiter-Glo, 60 h, at 10 µM, stronger effect = lower value
[13] = growth suppression of PTEN-deleted HCT116, pilot screen, cell-based, HCT116 clonal line, CellTiter-Glo (AID 824;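 active = viability at or below 27.92% in each of two runs, the all-compound median minus 4 SD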;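 also: 0% = 20 µM Hyamine control and 100% = vehicle cell control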); details: 60 h, at 10 µM, stronger effect = lower value
[14] = inhibitors of the yeast RAM network, pilot screen, dse1pr::URA3 reporter, 5-FOA selection (AID 869;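 active = inhibition over a set limit, the all-compound mean plus 3 SD, in both replicate runs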;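 also: 0% = DMSO wells with no growth and 100% = 10 µM 1-NA-PP1 with full growth; RAM network block rescues cells from 5-FOA so hits raise OD615 growth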); details: S. cerevisiae dse1pr::URA3 5-FOA growth, OD615, 2 d; at 10 µM; stronger effect = higher value; strain carries analog-sensitive mutant Cbk1 kinase
[15] = RAM signaling pathway blockade in yeast – S. cerevisiae, Pdr1DBD-CYC8 efflux-inhibited sensitized strain, primary screen (AID 1298;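 active = RAM network inhibition above 8.4% in each of two replicates, 3 SD over the compound average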;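 also: 0% = DMSO untreated cells without growth and 100% = 10 µM 1-NA-PP1 full growth; higher means more yeast growth rescued from 5-FOA killing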); details: S. cerevisiae cbk1-as DSE1-URA3 strain, 5-FOA growth OD615, 2 d; at 50 µM; stronger effect = higher value
[16] = H69AR cells + 2 uM doxorubicin, measured here: viability with 2 uM doxorubicin, stronger effect = lower value
[17] = H69AR cells, compound alone cytotoxicity

Compound	viability [1]	Her2 level [2]	viability [3]	viability [4]	viability [5]	differential viability (reversal) ([6]; H69AR cells + 2 uM doxorubicin)	viability [6, 16]	viability [6, 17]	inhibition [7]	inhibition [8]	growth inhibition [9]	growth inhibition [10]	viability increase [11]	viability [12]	viability [13]	inhibition [14]	RAM network inhibition [15]
Cc1nc2sc(C(c3cccs3)N3CCC(C(N)=O)CC3)c(O)n2n1 (stereo not drawn)	92.5%	128% (inactive)	92.5% (inactive)	100% (inactive)	91.8% (inactive)	-4.42% (inactive)	96.2%	91.8%	-3.73% (inactive)	-1% (inactive)	-0.435% (inactive)	3.77% (inactive)	-0.3% (inactive)	101% (inactive)	94.2% (inactive)	0.69% (inactive)	4.12% (inactive)
COc1ccc(OC)c(C(C)NC=O)c1 (stereo not drawn)	89%	90.5% (inactive)	89% (inactive)	102% (inactive)	99.5% (inactive)	0.26% (inactive)	99.2%	99.5%	-6.89% (inactive)	-2.3% (inactive)	-9.25% (inactive)	-7.95% (inactive)	-0.64% (inactive)	95.2% (inactive)	105% (inactive)	1.43% (inactive)	-0.21% (inactive)
COc1ccc(CNC(=O)c2nnn(Cc3ccc(OC)cc3)c2N)cc1	89.5%	101% (inactive)	89.5% (inactive)	77.5% (inactive)	86.5% (inactive)	-1.82% (inactive)	88.3%	86.5%	-2.69% (inactive)	3.17% (inactive)	-3.35% (inactive)	-1.51% (inactive)	-3.08% (inactive)	91% (inactive)	85.4% (inactive)	1.69% (inactive)	2.66% (inactive)
CC(=NCC1CCNCC1)C1=C(O)CC(C)(C)CC1=O	79%	95.5% (inactive)	79% (inactive)	107% (inactive)	106% (inactive)	13.4% (inactive)	92.4%	106%	-4.73% (inactive)	2.3% (inactive)	10% (inactive)	5.17% (inactive)	-2.21% (inactive)	91.2% (inactive)	97.3% (inactive)	0.485% (inactive)	-1.02% (inactive)
COc1ccc(-c2nc(CS(=O)CC(=O)NCc3ccccn3)c(C)o2)cc1 (stereo not drawn)	103%	92.5% (inactive)	103% (inactive)	92.9% (inactive)	92.9% (inactive)	8.14% (inactive)	84.8%	92.9%	-3.47% (inactive)	-2.46% (inactive)	-3.15% (inactive)	18% (inactive)	-1.58% (inactive)	95.9% (inactive)	98.5% (inactive)	1.57% (inactive)	5.75% (inactive)
COc1ccc(NC(=O)C2Cc3ccccc3C(=O)O2)cc1 (stereo not drawn)	90%	92.5% (inactive)	90% (inactive)	104% (inactive)	91.8% (inactive)	5.95% (inactive)	85.9%	91.8%	-2.53% (inactive)	-1.67% (inactive)	1.22% (inactive)	1.67% (inactive)	0.31% (inactive)	105% (inactive)	104% (inactive)	1.79% (inactive)	3.16% (inactive)
Cc1c(C(=O)OCCOC(C)C)[nH]c2c1C(=O)CC(c1ccco1)C2 (stereo not drawn)	81%	73% (inactive)	81% (inactive)	50.2% (inactive)	38.3% (active)	-34.4% (inactive)	72.7%	38.3%	1.47% (inactive)	-4.59% (inactive)	-3.61% (inactive)	-3.07% (inactive)	-4.69% (inactive)	17.1% (active)	17.8% (active)	0.735% (inactive)	-1.95% (inactive)
c1ccc(-n2ncc3c(NC4CCCCCC4)ncnc32)cc1	83.5%	77% (inactive)	83.5% (inactive)	75.2% (inactive)	45.8% (active)	-28.2% (inactive)	74%	45.8%	-4.93% (inactive)	1.67% (inactive)	-7.69% (inactive)	-4.42% (inactive)	-2.91% (inactive)	88.4% (inactive)	65.7% (inactive)	1.17% (inactive)	6.78% (inactive)
COc1ccc(CNC(=O)c2ccc(CN3CCOCC3)cc2)cc1	116%	93.5% (inactive)	116% (inactive)	99.8% (inactive)	92.1% (inactive)	12.5% (inactive)	79.6%	92.1%	-4% (inactive)	4.52% (inactive)	-8.78% (inactive)	-16.6% (inactive)	-0.28% (inactive)	96.4% (inactive)	105% (inactive)	1.33% (inactive)	0.16% (inactive)
